According to PubChem BioAssay AID2330 (Broad Institute, 2010):
Screen size: about 37,000 compounds; about 2,800 (7.6%) were called active. Inconclusive results (about 1%) are left out. This is one part of a sample in which actives are shown more often than they occur. Values without a mark were called inactive. Rule as the data show it: active = inhibition above about 80%; inconclusive = no clear call, values can overlap the other calls; inactive = below that.

assay: NOMO-1 AML cell viability reduction, primary screen, STK33 inhibitor project, CellTiter-Glo luminescence (AID 2330); conditions: NOMO-1 AML viability, 72 h, hits give high values, concentration not given here

For `C[C@H]1O[C@@H](O[C@H]2CC[C@]3(CO)C4CC[C@]5(C)[C@@H](C6=CC(=O)OC6)CC[C@]5(O)[C@@H]4CC[C@H]3C2)[C@H](O)[C@H](O)[C@@H]1O[C@@H]1O[C@H](CO)[C@@H](O)[C@H](O)[C@H]1O` (stereo not given in full), the inhibition was 119% (active).
In the case of `CCCCCCCCCCCCCC(=O)O[C@@H]1[C@@H](C)[C@@]2(O)[C@@H](C=C(CO)C[C@]3(O)C(=O)C(C)=C[C@@H]23)[C@@H]2C(C)(C)[C@]12OC(C)=O`, the inhibition is reported as 98.2% (active).
For `C[C@H]1CCC/C=C/C2C[C@H](O)C[C@H]2[C@H](O)/C=C\C(=O)O1` (stereo not given in full), the inhibition was 122% (active).
For `c1ccc2c(c1)[I+]c1ccccc1-2`, the inhibition was 141% (active).

Point of comparison: `CCCCn1c(C)c(C(C)=O)c2c(OCC(=O)O)c(Cl)c(Cl)c(Cl)c21`, inhibition -7.33%. Against it:
- CCCCC/C=C\C/C=C\C/C=C\C/C=C\CCCCCC(=O)NCCO — higher, 10.8%
- COc1ccc(CNCc2nc3ccccc3c(=O)n2-c2ccc(F)cc2)cc1 — higher, 23.8%
- CC(C)c1ccc2c(c1O)CC[C@H]1C3=C(CC[C@]21C)C(=O)OC3 — higher, 24.4%
- O=C(Nc1ccc2c(C(F)(F)F)cc(=O)oc2c1)c1nc2ncccn2n1 — higher, 7.98%
- COc1c(C(C)C)cc2c(c1O)[C@@]1(C(=O)O)CCCC(C)(C)C1CC2 (stereo not given in full) — higher, 16%
- Cc1cc(OCc2cc(C(=O)O)oc2C)c2c3c(c(=O)oc2c1)CCCC3 — higher, 0.325%
- CCCN(C/C=C/I)C1CCc2ccc(O)cc2C1 (stereo not given) — higher, 31.2%
- COC1=C[C@@H]2[C@@H]3Cc4ccc(OC)c(O)c4[C@]2(CCN3C)CC1=O — lower, -7.75%
- COC1=CC23CCN(C)[C@H](Cc4cc(OC)c(OC)cc42)C3=CC1=O — higher, 24.6%
- O=C(c1ccccc1)C12CN3CN(CN(C3)C1)C2 — lower, -14.9%
- COc1ccccc1N1C(=O)NC(=O)C(CCc2ccncc2)(Cc2cccc3ccccc23)C1=O (stereo not given) — higher, 32.3%
- COc1ccc2[nH]cc(CCNCc3ccc(Br)cc3)c2c1 — higher, 48.6%
- C=CC(C)(C)c1cc2cc3c(cc2oc1=O)O[C@H](C(C)(C)O)C3 — higher, 45.2%
- Cc1ncsc1CCCl — higher, 11.2%
- CC(C)Nc1nc(Cl)nc(NC(C)C)n1 — higher, 8.29%
